Experimental findings from PubChem BioAssay AID1894 (NMMLSC, 2009) are described below.

About 100 (1.7%) of roughly 5,900 compounds were called active. The entries come from a sample that favours actives as a whole. A number with no mark means an inactive call.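 The calls were made as follows: active = binding response below 72% of control, or above a set upper limit, though filed actives all read lower; inactive = the rest.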

The target of the assay is Mitogen-activated protein kinase kinase kinase 3 (Homo sapiens) (UniProt Q99759). Briefly: blockers of MEK5-MEKK3 PB1 association – biochemical, bead multiplex flow cytometry, single concentration, wildtype, confirmation (AID 1894).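 Also: 100% = DMSO only wells and 0% = binding blocked by excess unlabeled MEK5; lower values mean stronger disruption of MEK5 binding to MEKK3.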 Particulars: Alexa488-MEK5 binding to MEKK3, at 10 µM, active compounds read low. (In general: A flow cytometer gives signals particle by particle.)
Chain of Mitogen-activated protein kinase kinase kinase 3 (Homo sapiens) (Q99759 whole entry, looked up): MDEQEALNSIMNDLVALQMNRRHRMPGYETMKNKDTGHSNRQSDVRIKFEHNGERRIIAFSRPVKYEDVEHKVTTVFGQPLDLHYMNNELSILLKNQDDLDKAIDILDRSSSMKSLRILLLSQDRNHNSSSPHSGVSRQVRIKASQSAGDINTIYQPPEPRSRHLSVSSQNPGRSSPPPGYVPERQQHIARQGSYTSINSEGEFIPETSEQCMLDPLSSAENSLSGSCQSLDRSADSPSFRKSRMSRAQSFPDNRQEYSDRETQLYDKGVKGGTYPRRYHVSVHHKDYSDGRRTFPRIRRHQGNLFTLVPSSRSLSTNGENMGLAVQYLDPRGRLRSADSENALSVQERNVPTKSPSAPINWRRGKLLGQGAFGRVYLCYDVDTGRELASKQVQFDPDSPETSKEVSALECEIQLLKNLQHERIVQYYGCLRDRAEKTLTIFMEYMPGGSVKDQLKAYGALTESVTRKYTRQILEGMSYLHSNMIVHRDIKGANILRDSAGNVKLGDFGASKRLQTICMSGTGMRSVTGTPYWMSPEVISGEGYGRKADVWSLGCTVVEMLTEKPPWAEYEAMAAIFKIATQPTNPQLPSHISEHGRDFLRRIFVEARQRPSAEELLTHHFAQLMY
Regarding `COc1ccc(CC(=O)N2N=C(C)CC2(O)C(F)(F)F)cc1` (stereo not drawn), the binding response (% of control) is 98%.

In the case of `Cc1cn(COC/C=C/c2ccccc2)c(=O)[nH]c1=O`, the binding response (% of control) was 105%.

Turning to `CCCCN1C(=O)/C(=C(/C#N)C(N)=O)c2ccccc21`, the binding response (% of control) was 99%.

As for `COc1cccc(NC(=S)NCCCN2CCOCC2)c1`, the binding response (% of control) is 106%.

As for `N=c1c2c(-c3ccccc3)c(-c3ccccc3)n(Cc3ccccc3)c2ncn1CCCO`, the binding response (% of control) was 110%.

For the molecule `Cc1ccc2c(C)c(C(=O)N3CCN(c4ccncc4)CC3)oc2c1C`, the binding response (% of control) is 108%.

With `Cc1c(S(=O)(=O)NCc2ccccc2)c(=O)n(C)c(=O)n1C`, the binding response (% of control) is 101%.

`COc1cccc(/C=N\NC(=O)C2=NNC(=O)C2C)c1O` (stereo not drawn): the binding response (% of control) was 100%.

For the molecule `O=C(NCC1CCCCC1)c1cc(S(=O)(=O)N2CCCCC2)ccc1N1CCOCC1`, the binding response (% of control) is 91%.

On to `CCOC(=O)c1cc2occc2n1CC(=O)N1CCN(C(=O)c2ccco2)CC1`, for which the binding response (% of control) was 95%.

On to `CN(C)CC(O)COc1ccc(C(C)(C)c2ccc(OCC(O)CN(C)C)cc2)cc1` (stereo not drawn), for which the binding response (% of control) is 111%.

Turning to `Cc1noc(C)c1S(=O)(=O)N(C)Cc1ccccc1`, the binding response (% of control) is 103%.

With `CCOC(=O)c1c(NC(=O)c2ccc(S(=O)(=O)N(C)CC3CCCO3)cc2)sc2c1CC(C)(C)NC2(C)C` (stereo not drawn), the binding response (% of control) is 99%.

For the molecule `COc1ccc(NC(=O)Cn2nnc(C(=O)NCCc3ccc(OC)c(OC)c3)c2N)cc1`, the binding response (% of control) is 102%.

With `CCCCOC(=O)c1ccc(N2C(=O)CC(N3CCN(C/C=C/c4ccccc4)CC3)C2=O)cc1` (stereo not drawn), the binding response (% of control) is 104%.

Consider `CN(C)CCCNC(=O)c1cc(C(=O)Cc2ccc(Cl)cc2)c[nH]1`, for which the binding response (% of control) is 98%.

As to `O=C(Cc1cccs1)N/N=C/c1ccc(OCc2ccccc2)cc1`, the binding response (% of control) is 104%.

In the case of `Cc1cc(C)c(NC(=O)C[N+](C)(C)CC(O)COc2cccc3ccccc23)c(C)c1` (stereo not drawn), the binding response (% of control) is 108%.

In the case of `CCNC(=O)CSc1nc(-c2ccccc2)cs1`, the binding response (% of control) was 104%.

For `C=C(C)C1CC=C(C)/C(=N\NC(=O)CNc2ccccc2OC)C1` (stereo not drawn), the binding response (% of control) is 109%.

As to `CNC(=O)/C(=C\C=C\c1ccccc1)NC(=O)c1ccc([N+](=O)[O-])cc1`, the binding response (% of control) was 107%.

In the case of `CCN(CC)CCCNC(=O)c1ccc2c(=O)n(Cc3ccc4c(c3)OCO4)c(=S)[nH]c2c1`, the binding response (% of control) was 101%.

Turning to `O=C(Nc1ccc2ccccc2c1)Nc1ccc2snnc2c1`, the binding response (% of control) is 105%.

Turning to `COC(=O)c1c(NC(=O)COC(=O)[C@@H](NS(=O)(=O)c2ccccc2)C(C)C)sc2c1CCC2`, the binding response (% of control) was 102%.

For `C/C(CC(=O)NC(C)(C)C)=N\NC(=O)c1ccco1`, the binding response (% of control) is 100%.

For the molecule `Cn1c2ccccc2c(=O)c2c(=O)n(Cc3ccco3)c(COc3ccccc3)nc21`, the binding response (% of control) was 100%.

For the molecule `C[C@H]1CCC(=O)N([C@H](CSc2ccccc2)Cc2ccccc2)CC1`, the binding response (% of control) is 108%.

In the case of `c1ccc(Nc2nc(N3CCOCC3)c3ccccc3n2)cc1`, the binding response (% of control) was 106%.

With `CCOC(=O)c1cc2c(nc1NC(=S)Nc1ccccc1)CC(C)(CC)OC2` (stereo not drawn), the binding response (% of control) is 102%.

For `CC(=O)N1CCN(S(=O)(=O)c2ccc(C)c([N+](=O)[O-])c2)C1C(C)C` (stereo not drawn), the binding response (% of control) is 97%.

Take `C#CCOCCOCCOCCNc1nc(N2CCN(C(=O)[C@H](CCCCN)n3cc([C@@H](N)C(C)CC)nn3)CC2)nc(N2CCN(C(=O)[C@H](Cc3ccc(O)cc3)n3cc([C@@H](N)C(C)CC)nn3)CC2)n1` (stereo partly drawn): the binding response (% of control) was 109%.

`CC1(C)OC(=O)N2CCc3ccccc3C21C` (stereo not drawn): the binding response (% of control) is 104%.

In the case of `COc1cccc(NC(=S)NCc2ccccn2)c1`, the binding response (% of control) is 96%.

Regarding `CCC(C)OC(=O)C(C)Oc1ccc(-c2ccccc2)cc1` (stereo not drawn), the binding response (% of control) is 108%.

Regarding `COc1cccc(OCC(=O)NNC(=O)c2cnccn2)c1`, the binding response (% of control) is 101%.

As to `O=C(NCCCN1CCCCCC1)c1ccc(N2CCCC2=O)cc1`, the binding response (% of control) is 110%.

Turning to `CC(=O)Nc1ccc(N2CCOCC2)c(C(=O)Nc2cccc(C)c2)c1`, the binding response (% of control) is 105%.

In the case of `CSCC[C@H](NC(=O)CCCn1nnc2ccccc2c1=O)C(=O)O`, the binding response (% of control) is 102%.

Turning to `COc1cccc(C2CC(c3ccccc3)=NN2S(=O)(=O)c2ccccc2)c1OC` (stereo not drawn), the binding response (% of control) was 100%.

With `COc1ccc(C2CC(=O)Nc3cc(C)c(C)cc32)c(OC)c1OC` (stereo not drawn), the binding response (% of control) was 104%.

Turning to `CNC(C)C#Cc1ccc2sc3cc(OC)c(OC)cc3c(=O)c2c1` (stereo not drawn), the binding response (% of control) was 104%.

Consider `CC(C)(C)NC(=O)c1cccc(NC(=O)Cc2ccc(Br)cc2)c1`, for which the binding response (% of control) is 101%.

For the molecule `CCOC(=O)C(NS(=O)(=O)c1ccc(C)cc1)(C(F)(F)F)P(=O)(OCC(C)C)OCC(C)C` (stereo not drawn), the binding response (% of control) was 94%.

Turning to `CN(c1ccccc1)c1ccc(/C=c2\s/c(=C(/C#N)C(=O)C(C)(C)C)n(Cc3ccco3)c2=O)cc1`, the binding response (% of control) was 69% (active).

With `O=C(Nc1ccc(Cl)cn1)c1cnn2cccnc12`, the binding response (% of control) is 105%.

In the case of `COc1ccccc1OCCNCC(O)COc1cccc2[nH]c3ccccc3c12` (stereo not drawn), the binding response (% of control) is 100%.

For the molecule `CN(C)CCCNC(=S)N1CCN(c2nc(-c3ccccc3)cs2)CC1`, the binding response (% of control) was 102%.

On to `Cc1ccc(C(=O)NC(=S)Nc2ccc3[nH]c(=O)[nH]c3c2)cc1C`, for which the binding response (% of control) is 100%.

On to `C/C(=N\NC(=O)CNC(=O)C(c1ccccc1)c1ccccc1)c1ccc(C)cc1`, for which the binding response (% of control) was 108%.

On to `O=C(CSc1ccc(-c2ccc(F)cc2)nn1)Nc1ccc2c(c1)OCCO2`, for which the binding response (% of control) is 104%.

Consider `O=C(O)/C(=C/c1cccnc1)NC(=O)c1ccccc1`, for which the binding response (% of control) was 104%.

Turning to `Cc1ccc(CNC(=O)Cn2c(=O)c3sccc3n(Cc3cccc([N+](=O)[O-])c3)c2=O)cc1`, the binding response (% of control) was 102%.

As to `O=C(NNc1c2ccccc2nc2ccccc12)c1cc2ccccc2cc1O`, the binding response (% of control) is 51% (active).

For the molecule `O=C(O)C1CCN(c2ccc([N+](=O)[O-])cc2[N+](=O)[O-])CC1`, the binding response (% of control) is 102%.

`Cn1c(C(=O)NCCCN2CCCCC2)cc2sccc21`: the binding response (% of control) was 109%.

In the case of `CN1C(=O)/C(=C\c2ccc(-c3ccccc3)o2)SC1=S`, the binding response (% of control) is 70% (active).

Take `COc1cc(CC(=O)N/N=C/c2ccccc2)c([N+](=O)[O-])cc1OC`: the binding response (% of control) was 104%.

For `O=C(Cc1cccc2ccccc12)Nc1ccc2oc(-c3ccccc3)nc2c1`, the binding response (% of control) was 102%.

Turning to `CCOC(=O)Cc1csc(NC(=O)CSc2nc(C)cc(=O)[nH]2)n1`, the binding response (% of control) was 99%.

In the case of `Cn1c(=NC(=O)CSCC(=O)N2CCCCC2)sc2ccccc21`, the binding response (% of control) is 104%.

As to `Cc1nn(-c2ccccc2)c(NC(=O)c2cccs2)c(-c2ccc(Cl)cc2)c1=O`, the binding response (% of control) was 101%.

As for `Cc1c(CN2CCC(CO)(CCOc3ccccc3)CC2)[nH]c2ccc(Cl)cc12`, the binding response (% of control) was 112%.

In the case of `CC1CN(C(=O)c2ccccc2NS(=O)(=O)c2cccc([N+](=O)[O-])c2)CC(C)O1` (stereo not drawn), the binding response (% of control) is 101%.

On to `CC(C)(C)c1nnc(NC(=O)C2c3ccccc3Oc3ccccc32)s1`, for which the binding response (% of control) is 100%.

As to `COc1ccccc1N=C(C)C1=C(O)COC1=O`, the binding response (% of control) is 102%.

For the molecule `CCN1CCN(c2nc(Nc3cc(OC)ccc3OC)nc(Nc3cc(OC)ccc3OC)n2)CC1`, the binding response (% of control) was 106%.

On to `O=C(NCCN1CCOCC1)[C@H](Cc1ccccc1)N1C(=O)c2ccccc2C1=O`, for which the binding response (% of control) is 100%.

In the case of `O=C(NCCCN1CCN(c2ccc(F)cc2)CC1)Nc1ccc([N+](=O)[O-])cc1`, the binding response (% of control) is 107%.

As to `N=C1/C(=C/c2cccn2-c2cccc([N+](=O)[O-])c2)C(=O)N=C2SC=CN12`, the binding response (% of control) is 100%.

As to `CCOC(=O)N1CCN(CC(=O)n2c(C)c(C)c3ccccc32)CC1`, the binding response (% of control) is 97%.

As to `CN1CCN(/N=C/c2ccc(C#N)cc2)CC1`, the binding response (% of control) was 86%.

With `COc1ccc(CCNC(=O)CSc2nnc3ccc(-c4ccncc4)nn23)cc1`, the binding response (% of control) is 105%.

As for `C=CCn1c(=S)sc2c(=O)[nH]c(C)nc21`, the binding response (% of control) is 107%.

Consider `CCN1CCN(c2ccc(S(=O)(=O)N3CCCCC3)cc2NC(=O)Cc2c(Cl)cccc2Cl)CC1`, for which the binding response (% of control) is 104%.

For `CCOc1cc(C2C(C(=O)OC)=CN(C3CCCC3)C=C2C(=O)OC)cc(Br)c1O`, the binding response (% of control) was 109%.

Take `O=C(NC1CCN(Cc2ccccc2)CC1)c1cc(Br)c(Br)[nH]1`: the binding response (% of control) was 110%.

`CC(C)(C)NC(=O)Cn1cnc([N+](=O)[O-])n1`: the binding response (% of control) is 97%.

`O=C(NCCCN1CCCCCC1)C1CC(=O)N(C2CCCC2)C1` (stereo not drawn): the binding response (% of control) was 2% (active).

`Cc1onc(-c2ccccc2Cl)c1C(=O)OCC(=O)c1ccccc1`: the binding response (% of control) is 100%.

With `CCn1c(NC(=O)c2ccccc2)c(-c2cccs2)c(=O)c2ccccc21`, the binding response (% of control) is 101%.

With `Cc1cccc(/C=N/NC(=O)CNc2cccc3ccccc23)n1`, the binding response (% of control) is 110%.

Turning to `CCC(=C/c1sc2ccc3ccccc3c2[n+]1C)/C=C1\Sc2ccc3ccccc3c2N1C`, the binding response (% of control) was 29% (active).

For `O=C(OCc1cc(Cl)ccc1OC(F)F)c1cccnc1`, the binding response (% of control) is 97%.

For `Cc1cccc(OCCNC(=O)CSc2ccc(C(F)(F)F)cc2[N+](=O)[O-])c1`, the binding response (% of control) was 104%.

As to `COc1cc(C)nc(N2CCCC(C(=O)NCC(C)C)C2)n1` (stereo not drawn), the binding response (% of control) was 96%.

As to `CCCn1c(=N)n(CC(=O)c2ccc(Cl)c(Cl)c2)c2ccccc21`, the binding response (% of control) is 109%.

Consider `CCOc1cc(C(=O)OCC(=O)Nc2cccc(C)c2)ccc1OCC(=O)N1CCOCC1`, for which the binding response (% of control) is 106%.

`Cc1cc(C(=O)OCC(=O)N2c3ccccc3NC(=O)C2(C)C)c(C)n1-c1ccccc1`: the binding response (% of control) was 106%.
